We go through 1 sequence from article PMC7862700, “An all-to-all approach to the identification of sequence-specific readers for epigenetic DNA modifications on cytosine”.

Holding throughout (assay): DAPPL (digital affinity profiling via proximity ligation, sequencing); 10 mM Tris-HCl pH 7.5, 50 mM NaCl, 1 mM DTT, 4% glycerol, room temperature, 30 min; GST-TFs on glutathione beads, 16-mer random dsDNA library, 0.1% formaldehyde crosslink after washing; high values mean tight binding
One experiment deals with T1, FEV (Homo sapiens, UniProt Q99581 1-238).
T1 sequence: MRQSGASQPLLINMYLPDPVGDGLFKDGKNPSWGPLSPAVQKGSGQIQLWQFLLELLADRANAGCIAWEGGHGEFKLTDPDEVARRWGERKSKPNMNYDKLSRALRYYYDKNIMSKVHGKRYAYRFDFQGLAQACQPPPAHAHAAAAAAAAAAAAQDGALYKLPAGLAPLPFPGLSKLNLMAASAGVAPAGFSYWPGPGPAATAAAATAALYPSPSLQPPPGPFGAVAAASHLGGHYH
The following applies: protein: recombinant; tags: N-terminal GST; dsDNA, one strand shown. In a few lines:
(§1)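 Human transcription factors fused to GST were expressed in yeast, captured on glutathione beads, given DNA barcodes and pooled with a GST-only negative control. Pools were incubated with 200 nmole of a 16-mer random double-stranded DNA library in Tris/NaCl/DTT/glycerol buffer at room temperature for 30 min. They were then washed, crosslinked with 0.1% formaldehyde, proximity-ligated (BsaI/T4 ligase, 1 h, 37 °C), PCR-amplified and sequenced on an Illumina NextSeq500. Binding signal is each 6-mer's read frequency for a factor divided by its frequency for the GST control.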

A further experiment has as its target ETV5 (Homo sapiens, UniProt P41161 1-510). The settings on record: protein: recombinant; tags: N-terminal GST; dsDNA, one strand shown. The method, boiled down: as §1
A further experiment concerns the target HSF1 (Homo sapiens, UniProt Q00613 1-529). The settings on record: protein: recombinant; tags: N-terminal GST; chain copies: 3; dsDNA, one strand shown. In a few lines: as §1
The target of another experiment is T2, SPIC (Homo sapiens, UniProt Q8N5J4 1-248).
T2 sequence: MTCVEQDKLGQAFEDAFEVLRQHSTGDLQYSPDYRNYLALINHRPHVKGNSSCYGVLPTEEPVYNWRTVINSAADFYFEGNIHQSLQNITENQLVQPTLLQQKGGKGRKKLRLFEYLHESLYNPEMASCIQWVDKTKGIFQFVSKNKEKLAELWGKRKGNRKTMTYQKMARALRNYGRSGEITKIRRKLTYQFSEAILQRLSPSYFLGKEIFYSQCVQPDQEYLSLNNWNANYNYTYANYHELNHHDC
The following applies: protein: recombinant; tags: N-terminal GST; dsDNA, one strand shown. In a few lines: as §1

For another experiment, the target named is ELF4 (Homo sapiens, UniProt Q99607 1-663). The settings on record: protein: recombinant; tags: N-terminal GST; dsDNA, one strand shown. The method, boiled down: as §1
ELF4, sequence (Q99607 whole entry): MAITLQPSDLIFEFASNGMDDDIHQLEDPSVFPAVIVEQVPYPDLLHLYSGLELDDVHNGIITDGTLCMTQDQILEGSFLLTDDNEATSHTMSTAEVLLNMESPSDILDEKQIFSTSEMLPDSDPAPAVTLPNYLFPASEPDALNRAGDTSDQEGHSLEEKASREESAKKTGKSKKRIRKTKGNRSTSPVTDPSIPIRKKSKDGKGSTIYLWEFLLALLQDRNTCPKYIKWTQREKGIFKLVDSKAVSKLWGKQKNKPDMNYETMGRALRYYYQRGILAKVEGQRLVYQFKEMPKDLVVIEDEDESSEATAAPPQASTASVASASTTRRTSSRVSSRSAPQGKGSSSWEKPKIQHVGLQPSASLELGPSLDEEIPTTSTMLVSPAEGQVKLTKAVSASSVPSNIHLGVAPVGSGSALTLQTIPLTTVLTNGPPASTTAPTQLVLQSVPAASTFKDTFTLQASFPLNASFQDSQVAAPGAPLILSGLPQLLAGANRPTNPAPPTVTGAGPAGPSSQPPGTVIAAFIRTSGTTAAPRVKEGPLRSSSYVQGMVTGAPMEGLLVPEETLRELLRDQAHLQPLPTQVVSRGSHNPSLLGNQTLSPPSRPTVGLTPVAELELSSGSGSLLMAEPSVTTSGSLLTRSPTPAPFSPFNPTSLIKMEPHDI
The target of another experiment is T3, ELK4 (Homo sapiens, UniProt P28324-2 1-405).
T3 sequence: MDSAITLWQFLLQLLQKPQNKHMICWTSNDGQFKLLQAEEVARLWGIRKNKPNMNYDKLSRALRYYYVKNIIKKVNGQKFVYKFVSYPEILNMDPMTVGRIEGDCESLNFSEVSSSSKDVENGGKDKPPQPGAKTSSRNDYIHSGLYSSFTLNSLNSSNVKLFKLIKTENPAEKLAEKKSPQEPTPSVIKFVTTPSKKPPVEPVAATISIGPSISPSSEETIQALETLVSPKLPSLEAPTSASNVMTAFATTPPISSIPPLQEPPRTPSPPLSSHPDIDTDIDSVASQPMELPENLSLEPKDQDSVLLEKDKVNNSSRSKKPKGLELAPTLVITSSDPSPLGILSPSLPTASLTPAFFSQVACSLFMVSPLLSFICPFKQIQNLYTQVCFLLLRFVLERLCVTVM
The settings on record: protein: recombinant; tags: N-terminal GST; dsDNA, one strand shown. The method, boiled down: as §1

A further experiment has as its target T4, ETV2 (Homo sapiens, UniProt O00321 1-342).
T4 sequence: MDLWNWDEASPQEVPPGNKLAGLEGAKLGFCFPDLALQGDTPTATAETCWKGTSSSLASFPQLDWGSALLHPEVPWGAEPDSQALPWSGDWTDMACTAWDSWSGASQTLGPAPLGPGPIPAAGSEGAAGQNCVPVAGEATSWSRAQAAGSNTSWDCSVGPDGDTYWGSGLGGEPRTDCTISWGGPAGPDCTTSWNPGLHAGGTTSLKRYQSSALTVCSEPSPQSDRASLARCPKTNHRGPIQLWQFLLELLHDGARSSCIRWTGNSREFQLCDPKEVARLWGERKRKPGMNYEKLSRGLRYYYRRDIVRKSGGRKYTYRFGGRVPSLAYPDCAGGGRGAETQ
The settings on record: protein: recombinant; tags: N-terminal GST; dsDNA, one strand shown. The method, boiled down: as §1

The target in another experiment is T5, ELF3 (Homo sapiens, UniProt P78545 1-371).
T5 sequence: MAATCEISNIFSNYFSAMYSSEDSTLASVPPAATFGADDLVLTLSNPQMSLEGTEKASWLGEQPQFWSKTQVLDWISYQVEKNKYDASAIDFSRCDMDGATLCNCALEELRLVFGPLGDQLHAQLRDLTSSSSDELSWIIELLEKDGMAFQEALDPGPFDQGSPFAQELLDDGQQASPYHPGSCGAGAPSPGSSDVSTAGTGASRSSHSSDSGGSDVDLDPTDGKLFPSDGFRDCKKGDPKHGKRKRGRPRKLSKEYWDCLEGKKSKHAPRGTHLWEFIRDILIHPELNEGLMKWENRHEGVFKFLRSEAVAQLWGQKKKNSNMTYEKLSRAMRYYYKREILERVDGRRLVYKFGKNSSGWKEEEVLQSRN
The following applies: protein: recombinant; tags: N-terminal GST; dsDNA, one strand shown. In a few lines: as §1

The target in a further experiment is CRX (Homo sapiens, UniProt O43186 1-299). The settings on record: protein: recombinant; tags: N-terminal GST; dsDNA, one strand shown. The method, boiled down: as §1
CRX, sequence (O43186 whole entry): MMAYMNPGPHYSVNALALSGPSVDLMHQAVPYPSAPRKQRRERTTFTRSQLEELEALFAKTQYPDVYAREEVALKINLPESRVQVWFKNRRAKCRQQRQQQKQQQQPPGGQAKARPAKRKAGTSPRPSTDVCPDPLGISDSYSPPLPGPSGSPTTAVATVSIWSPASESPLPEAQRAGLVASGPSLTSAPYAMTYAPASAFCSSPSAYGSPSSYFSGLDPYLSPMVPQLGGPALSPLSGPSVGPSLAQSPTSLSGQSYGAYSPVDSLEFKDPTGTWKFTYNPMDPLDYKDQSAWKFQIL
The next experiment concerns the target ETV1 (Homo sapiens, UniProt P50549 1-477). The settings on record: protein: recombinant; tags: N-terminal GST; dsDNA, one strand shown. In a few lines: as §1
Another experiment has as its target T6, ERF (Homo sapiens, UniProt P50548 1-548).
T6 sequence: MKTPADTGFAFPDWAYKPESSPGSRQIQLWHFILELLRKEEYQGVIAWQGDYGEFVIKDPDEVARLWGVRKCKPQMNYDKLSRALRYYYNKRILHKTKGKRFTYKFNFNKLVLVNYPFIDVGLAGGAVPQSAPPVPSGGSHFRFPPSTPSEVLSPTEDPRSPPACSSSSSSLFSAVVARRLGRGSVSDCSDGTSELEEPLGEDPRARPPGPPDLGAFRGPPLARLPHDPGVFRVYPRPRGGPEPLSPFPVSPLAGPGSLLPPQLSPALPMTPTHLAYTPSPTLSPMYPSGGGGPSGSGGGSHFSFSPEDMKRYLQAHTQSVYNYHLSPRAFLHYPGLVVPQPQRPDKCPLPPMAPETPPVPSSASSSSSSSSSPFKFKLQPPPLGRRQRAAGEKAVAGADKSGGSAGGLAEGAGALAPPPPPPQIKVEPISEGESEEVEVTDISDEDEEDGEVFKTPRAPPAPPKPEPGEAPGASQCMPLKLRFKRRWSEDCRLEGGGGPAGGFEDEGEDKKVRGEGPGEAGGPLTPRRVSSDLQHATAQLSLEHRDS
The settings on record: protein: recombinant; tags: N-terminal GST; dsDNA, one strand shown. The method, boiled down:
as §1

The next experiment has as its target T7, ETV3L (Homo sapiens, UniProt Q6ZN32 1-361).
T7 sequence: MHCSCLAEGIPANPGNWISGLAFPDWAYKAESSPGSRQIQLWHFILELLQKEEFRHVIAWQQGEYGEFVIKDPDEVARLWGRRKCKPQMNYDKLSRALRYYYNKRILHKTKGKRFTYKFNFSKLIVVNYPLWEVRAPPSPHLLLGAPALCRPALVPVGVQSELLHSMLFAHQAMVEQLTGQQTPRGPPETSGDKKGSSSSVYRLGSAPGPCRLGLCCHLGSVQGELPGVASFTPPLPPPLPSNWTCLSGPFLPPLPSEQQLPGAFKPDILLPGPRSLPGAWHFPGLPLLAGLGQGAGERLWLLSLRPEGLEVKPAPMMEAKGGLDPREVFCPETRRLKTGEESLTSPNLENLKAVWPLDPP
The following applies: protein: recombinant; tags: N-terminal GST; dsDNA, one strand shown. The method, boiled down: as §1

Another experiment deals with T8, ETS2 (Homo sapiens, UniProt P15036 1-469).
T8 sequence: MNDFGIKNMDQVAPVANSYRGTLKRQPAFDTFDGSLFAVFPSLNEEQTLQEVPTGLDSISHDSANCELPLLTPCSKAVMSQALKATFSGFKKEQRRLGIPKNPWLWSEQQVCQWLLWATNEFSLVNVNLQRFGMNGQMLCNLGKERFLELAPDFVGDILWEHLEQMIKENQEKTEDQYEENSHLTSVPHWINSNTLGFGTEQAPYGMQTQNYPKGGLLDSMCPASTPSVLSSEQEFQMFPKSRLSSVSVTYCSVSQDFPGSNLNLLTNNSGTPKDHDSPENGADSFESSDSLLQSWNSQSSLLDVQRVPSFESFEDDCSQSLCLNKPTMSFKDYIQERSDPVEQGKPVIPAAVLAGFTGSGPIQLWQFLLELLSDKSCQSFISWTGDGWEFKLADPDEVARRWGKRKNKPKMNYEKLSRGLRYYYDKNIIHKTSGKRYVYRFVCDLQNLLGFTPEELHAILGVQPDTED
The settings on record: protein: recombinant; tags: N-terminal GST; dsDNA, one strand shown. The method, boiled down:
as §1

For a further experiment, the target named is T9, SPDEF (Homo sapiens, UniProt O95238 1-335).
T9 sequence: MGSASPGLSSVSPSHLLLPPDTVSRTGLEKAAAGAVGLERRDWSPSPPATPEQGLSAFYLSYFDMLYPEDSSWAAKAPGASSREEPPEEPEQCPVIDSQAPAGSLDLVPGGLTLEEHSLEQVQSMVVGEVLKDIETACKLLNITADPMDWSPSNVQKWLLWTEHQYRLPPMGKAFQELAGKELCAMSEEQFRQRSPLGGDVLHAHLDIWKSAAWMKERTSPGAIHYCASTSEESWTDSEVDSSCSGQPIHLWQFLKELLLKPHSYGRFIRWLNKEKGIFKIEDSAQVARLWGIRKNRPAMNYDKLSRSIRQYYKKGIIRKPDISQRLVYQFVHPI
The following applies: protein: recombinant; tags: N-terminal GST; dsDNA, one strand shown. In a few lines: as §1

For the next experiment, the target named is T10, ETV7 (Homo sapiens, UniProt Q9Y603 1-341).
T10 sequence: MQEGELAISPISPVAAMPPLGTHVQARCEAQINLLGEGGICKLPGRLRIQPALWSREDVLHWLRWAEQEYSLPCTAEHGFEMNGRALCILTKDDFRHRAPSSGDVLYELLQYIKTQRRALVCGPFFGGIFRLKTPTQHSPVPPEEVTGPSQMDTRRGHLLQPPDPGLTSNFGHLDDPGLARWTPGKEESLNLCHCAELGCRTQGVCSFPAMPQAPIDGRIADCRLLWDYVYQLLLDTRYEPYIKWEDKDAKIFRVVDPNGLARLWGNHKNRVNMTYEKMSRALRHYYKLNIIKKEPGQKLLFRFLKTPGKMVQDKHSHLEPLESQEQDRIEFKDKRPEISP
The following applies: protein: recombinant; tags: N-terminal GST; dsDNA, one strand shown. In a few lines: as §1

The target of a further experiment is T11, ELF5 (Homo sapiens, UniProt Q9UKW6-2 1-255).
T11 sequence: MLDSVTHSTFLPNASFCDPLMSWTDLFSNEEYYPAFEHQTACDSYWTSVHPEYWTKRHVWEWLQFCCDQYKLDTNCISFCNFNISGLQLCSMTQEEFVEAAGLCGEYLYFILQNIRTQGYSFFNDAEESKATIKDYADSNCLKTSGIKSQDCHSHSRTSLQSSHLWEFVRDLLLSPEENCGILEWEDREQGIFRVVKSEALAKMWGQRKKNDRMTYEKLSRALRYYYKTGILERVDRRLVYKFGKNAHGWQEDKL
The following applies: protein: recombinant; tags: N-terminal GST; dsDNA, one strand shown. In a few lines:
as §1

The next experiment concerns the target T12, ETV3 (Homo sapiens, UniProt P41162-2 1-143).
T12 sequence: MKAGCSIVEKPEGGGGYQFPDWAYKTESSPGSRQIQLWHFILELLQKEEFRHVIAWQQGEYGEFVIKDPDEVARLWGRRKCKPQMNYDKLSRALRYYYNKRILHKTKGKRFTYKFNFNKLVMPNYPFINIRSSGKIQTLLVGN
The settings on record: protein: recombinant; tags: N-terminal GST; dsDNA, one strand shown. In a few lines:
as §1

In the next experiment the target is ETV6 (Homo sapiens, UniProt P41212 1-452). The settings on record: protein: recombinant; tags: N-terminal GST; dsDNA, one strand shown. The method, boiled down:
as §1

HSF1, sequence (Q00613 whole entry): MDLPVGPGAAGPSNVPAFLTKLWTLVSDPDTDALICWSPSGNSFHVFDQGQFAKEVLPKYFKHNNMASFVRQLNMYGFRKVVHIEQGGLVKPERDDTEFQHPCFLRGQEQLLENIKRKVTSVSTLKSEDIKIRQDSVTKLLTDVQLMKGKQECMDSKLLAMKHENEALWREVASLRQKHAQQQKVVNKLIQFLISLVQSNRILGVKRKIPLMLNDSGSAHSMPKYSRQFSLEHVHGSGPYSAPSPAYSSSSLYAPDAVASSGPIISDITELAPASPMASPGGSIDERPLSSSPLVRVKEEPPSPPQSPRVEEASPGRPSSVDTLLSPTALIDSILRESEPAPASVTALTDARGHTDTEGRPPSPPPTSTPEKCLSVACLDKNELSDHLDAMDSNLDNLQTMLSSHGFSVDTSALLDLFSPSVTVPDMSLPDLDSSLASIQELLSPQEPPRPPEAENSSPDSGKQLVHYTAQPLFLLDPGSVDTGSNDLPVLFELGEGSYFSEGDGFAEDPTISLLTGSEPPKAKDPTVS
ETV5, sequence (P41161 whole entry): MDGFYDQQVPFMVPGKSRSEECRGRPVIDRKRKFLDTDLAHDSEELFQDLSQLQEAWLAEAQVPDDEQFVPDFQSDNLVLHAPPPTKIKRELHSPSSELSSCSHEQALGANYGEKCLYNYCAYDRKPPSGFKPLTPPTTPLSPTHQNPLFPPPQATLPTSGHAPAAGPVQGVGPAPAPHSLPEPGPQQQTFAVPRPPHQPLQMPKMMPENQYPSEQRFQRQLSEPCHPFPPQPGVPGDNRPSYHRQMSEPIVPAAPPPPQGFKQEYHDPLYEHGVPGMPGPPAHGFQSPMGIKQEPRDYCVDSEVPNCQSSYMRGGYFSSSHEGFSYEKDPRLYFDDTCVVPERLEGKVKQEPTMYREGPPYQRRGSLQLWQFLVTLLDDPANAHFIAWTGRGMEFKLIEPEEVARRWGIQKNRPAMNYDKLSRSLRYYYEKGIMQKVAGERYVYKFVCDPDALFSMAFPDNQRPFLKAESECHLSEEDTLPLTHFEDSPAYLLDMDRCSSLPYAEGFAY
ETV6, sequence (P41212 whole entry): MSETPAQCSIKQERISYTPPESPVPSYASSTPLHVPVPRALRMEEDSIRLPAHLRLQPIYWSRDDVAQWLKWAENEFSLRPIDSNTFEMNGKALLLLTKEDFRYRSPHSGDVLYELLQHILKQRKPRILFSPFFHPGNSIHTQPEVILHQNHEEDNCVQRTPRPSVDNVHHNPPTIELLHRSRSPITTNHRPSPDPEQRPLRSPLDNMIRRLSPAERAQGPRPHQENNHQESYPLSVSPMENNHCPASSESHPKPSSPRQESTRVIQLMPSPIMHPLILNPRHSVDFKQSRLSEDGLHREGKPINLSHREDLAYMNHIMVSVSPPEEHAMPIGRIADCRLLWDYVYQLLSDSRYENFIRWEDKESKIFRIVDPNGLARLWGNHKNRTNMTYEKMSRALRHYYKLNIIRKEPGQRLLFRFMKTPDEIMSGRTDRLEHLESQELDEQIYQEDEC
ETV1, sequence (P50549 whole entry): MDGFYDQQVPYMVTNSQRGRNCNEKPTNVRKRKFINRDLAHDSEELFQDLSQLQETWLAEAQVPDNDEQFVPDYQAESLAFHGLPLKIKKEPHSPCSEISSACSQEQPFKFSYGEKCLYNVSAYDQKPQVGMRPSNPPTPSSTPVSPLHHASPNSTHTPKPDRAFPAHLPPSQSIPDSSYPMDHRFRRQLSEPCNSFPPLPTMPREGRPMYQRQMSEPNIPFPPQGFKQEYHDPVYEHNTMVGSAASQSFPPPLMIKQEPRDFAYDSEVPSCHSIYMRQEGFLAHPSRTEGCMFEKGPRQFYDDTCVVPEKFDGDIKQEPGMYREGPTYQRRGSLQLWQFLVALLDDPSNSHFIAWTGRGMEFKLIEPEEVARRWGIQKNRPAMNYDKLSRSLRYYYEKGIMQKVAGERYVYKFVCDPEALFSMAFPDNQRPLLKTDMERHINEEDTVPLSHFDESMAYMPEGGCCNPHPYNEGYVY

In the case of ACAGCT, the binding signal in the experiment with FEV was 1.07 fold enrichment (6-mer frequency, TF over GST control); in the experiment with ETV5, 1.02 fold enrichment (6-mer frequency, TF over GST control); with HSF1, 1.07 fold enrichment (6-mer frequency, TF over GST control); with SPIC it was 1.11 fold enrichment (6-mer frequency, TF over GST control); in the experiment with ELF4, 1.15 fold enrichment (6-mer frequency, TF over GST control); with ELK4, 1.13 fold enrichment (6-mer frequency, TF over GST control). The binding signal is 1.16 fold enrichment (6-mer frequency, TF over GST control) with ETV2; 1.36 fold enrichment (6-mer frequency, TF over GST control) with ELF3; 1.18 fold enrichment (6-mer frequency, TF over GST control) with CRX; 1.08 fold enrichment (6-mer frequency, TF over GST control) with ETV1; 1.24 fold enrichment (6-mer frequency, TF over GST control) with ERF; 1.19 fold enrichment (6-mer frequency, TF over GST control) with ETV3L. Besides, the binding signal with ETS2 is 1.12 fold enrichment (6-mer frequency, TF over GST control); with SPDEF, 1.02 fold enrichment (6-mer frequency, TF over GST control); in the experiment with ETV7 it was 1.21 fold enrichment (6-mer frequency, TF over GST control); with ELF5, 1.12 fold enrichment (6-mer frequency, TF over GST control); in the experiment with ETV3, 1.14 fold enrichment (6-mer frequency, TF over GST control); in the experiment with ETV6 it was 1.08 fold enrichment (6-mer frequency, TF over GST control).
